# Source: PubChem BioAssay AID1159580 (chemical genetic matrix, 2015)
# Several values for one entry are separate records, joined by “and”; a condition that tells them apart may be missing. Equal values may be shown once. Out of some 5,500 compounds screened, about 2,000 (36%) were called active. Not shown: some 18% with an inconclusive outcome. Rule as the data show it: active = normalized growth mostly below about 0.91 (no sharp cut-off); inconclusive = no clear call, values can overlap the other calls; inactive = mostly above about 0.92. The list shows a part of the results.
# Experiment: chemical genetic growth profiling, strain panel (AID 1159580);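 also: tested at 20 µM; growth read once vehicle control cultures reached saturation at 30 °C; 1 = growth at the plate median or of vehicle wells; lower values mean less growth of the strain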
# Conditions: S. cerevisiae deletion strains, growth OD
compound,measurement,setting,value
CC(C)c1ccc2c(c1)CCC1C(C)(C(N)=O)CCCC21C (stereo not drawn),normalized growth,"locus YAL013W, strain DEP1, stronger effect = lower value",0.923 (inactive)
same,normalized growth,"locus YAL021C, strain ccr4, stronger effect = lower value",1.01 (inactive)
same,normalized growth,"locus YAL026C, strain drs2, stronger effect = lower value",0.916 (inactive)
same,normalized growth,"locus YAL030W, strain snc1, stronger effect = lower value",0.966 (inactive)
same,normalized growth,"locus YBL061C, strain skt5, stronger effect = lower value",0.951 (inactive)
same,normalized growth,"locus YBR009C, strain hhf1, stronger effect = lower value",0.947 (inactive)
same,normalized growth,"locus YBR021W, strain FUR4, stronger effect = lower value",1.02 (inactive)
same,normalized growth,"locus YBR023C, strain chs3, stronger effect = lower value",0.916 (inactive)
same,normalized growth,"locus YBR171W, strain sec66, stronger effect = lower value",0.952 (inactive)
same,normalized growth,"locus YBR229C, strain ROT2, stronger effect = lower value",0.983 (inactive)
same,normalized growth,"locus YBR231C, strain swc5, stronger effect = lower value",0.993 (inactive)
same,normalized growth,"locus YBR279W, strain paf1, stronger effect = lower value",0.992 (inactive)
same,normalized growth,"locus YCL011C, strain gbp2, stronger effect = lower value",0.941 (inactive)
same,normalized growth,"locus YCL016C, strain dcc1, stronger effect = lower value",0.94 (inactive)
same,normalized growth,"locus YCL029C, strain bik1, stronger effect = lower value",0.969 (inactive)
same,normalized growth,"locus YCL061C, strain MRC1, stronger effect = lower value",0.953 (inactive)
same,normalized growth,"locus YCL069W, strain vba3, stronger effect = lower value",0.969 (inactive)
same,normalized growth,"locus YCR088W, strain abp1, stronger effect = lower value",0.958 (inactive)
same,normalized growth,"locus YDL005C, strain med2, stronger effect = lower value",0.954 (inactive)
same,normalized growth,"locus YDL035C, strain GPR1, stronger effect = lower value",0.88 (inactive)
same,normalized growth,"locus YDL040C, strain nat1, stronger effect = lower value",0.976 (inactive)
same,normalized growth,"locus YDL074C, strain BRE1, stronger effect = lower value",0.76 (active)
same,normalized growth,"locus YDL101C, strain DUN1, stronger effect = lower value",0.946 (inactive)
same,normalized growth,"locus YDL134C, strain PPH21, stronger effect = lower value",0.898 (inactive)
same,normalized growth,"locus YDL185W, strain tfp1, stronger effect = lower value",0.991 (inactive)
same,normalized growth,"locus YDL192W, strain arf1, stronger effect = lower value",0.831 (active)
same,normalized growth,"locus YDR001C, strain nth1, stronger effect = lower value",0.948 (inactive)
same,normalized growth,"locus YDR069C, strain doa4, stronger effect = lower value",0.989 (inactive)
same,normalized growth,"locus YDR101C, strain arx1, stronger effect = lower value",0.937 (inactive)
same,normalized growth,"locus YDR137W, strain rgp1, stronger effect = lower value",0.679 (active)
same,normalized growth,"locus YDR159W, strain sac3, stronger effect = lower value",0.895 (inactive)
same,normalized growth,"locus YDR162C, strain NBP2, stronger effect = lower value",0.872 (inactive)
same,normalized growth,"locus YDR195W, strain ref2",0.922 (inactive)
same,normalized growth,"locus YDR297W, strain sur2, stronger effect = lower value",0.968 (inactive)
same,normalized growth,"locus YDR318W, strain mcm21, stronger effect = lower value",0.931 (inactive)
same,normalized growth,"locus YDR334W, strain swr1, stronger effect = lower value",0.965 (inactive)
same,normalized growth,"locus YDR335W, strain msn5, stronger effect = lower value",0.976 (inactive)
same,normalized growth,"locus YDR388W, stronger effect = lower value",0.972 (inactive)
same,normalized growth,"locus YDR392W, strain spt3, stronger effect = lower value",0.627 (active)
same,normalized growth,"locus YDR502C, strain sam2, stronger effect = lower value",0.926 (inactive)
same,normalized growth,"locus YEL003W, strain gim4, stronger effect = lower value",0.971 (inactive)
same,normalized growth,"locus YEL037C, strain rad23, stronger effect = lower value",0.973 (inactive)
same,normalized growth,"locus YEL061C, strain CIN8 (second series), stronger effect = lower value",0.96 (inactive)
same,normalized growth,"locus YEL061C, strain CIN8, stronger effect = lower value",0.962 (inactive)
same,normalized growth,"locus YER015W, strain faa2, stronger effect = lower value",0.982 (inactive)
same,normalized growth,"locus YER016W, strain bim1, stronger effect = lower value",0.967 (inactive)
same,normalized growth,"locus YER110C, stronger effect = lower value",0.995 (inactive)
same,normalized growth,"locus YER111C, strain swi4, stronger effect = lower value",0.936 (inactive)
same,normalized growth,"locus YER155C, strain BEM2 (second series), stronger effect = lower value",0.955 (inactive)
same,normalized growth,"locus YER155C, strain BEM2, stronger effect = lower value",0.89 (active)
same,normalized growth,"locus YER167W, strain BCK2, stronger effect = lower value",0.898 (active)
same,normalized growth,"locus YFR010W, strain ubp6, stronger effect = lower value",0.957 (inactive)
same,normalized growth,"locus YGL078C, strain dbp3, stronger effect = lower value",0.964 (inactive)
same,normalized growth,"locus YGL086W, strain mad1, stronger effect = lower value",0.894 (active)
same,normalized growth,"locus YGL167C, strain pmr1, stronger effect = lower value",0.945 (inactive)
same,normalized growth,"locus YGL173C, strain kem1, stronger effect = lower value",0.951 (inactive)
same,normalized growth,"locus YGL227W, strain vid30, stronger effect = lower value",0.965 (inactive)
same,normalized growth,"locus YGL240W, strain doc1, stronger effect = lower value",0.963 (inactive)
same,normalized growth,"locus YGL248W, strain PDE1, stronger effect = lower value",0.926 (inactive)
same,normalized growth,"locus YGL253W, strain hxk2, stronger effect = lower value",0.951 (inactive)
same,normalized growth,"locus YGR135W, strain pre9, stronger effect = lower value",0.932 (inactive)
same,normalized growth,"locus YGR229C, strain SMI1, stronger effect = lower value",0.654 (active)
same,normalized growth,"locus YGR252W, strain gcn5, stronger effect = lower value",0.857 (inactive)
same,normalized growth,"locus YHR013C, strain ard1, stronger effect = lower value",1.09 (inactive)
same,normalized growth,"locus YHR027C, strain rpn1, stronger effect = lower value",0.979 (inactive)
same,normalized growth,"locus YHR030C, strain SLT2, stronger effect = lower value",0.815 (active) and 0.881 (inactive)
same,normalized growth,"locus YHR079C, strain IRE1 (second series), stronger effect = lower value",0.974 (inactive)
same,normalized growth,"locus YHR079C, strain IRE1, stronger effect = lower value",0.848 (active)
same,normalized growth,"locus YHR094C, strain hxt1, stronger effect = lower value",1 (inactive)
same,normalized growth,"locus YHR129C, strain ARP1, stronger effect = lower value",0.941 (inactive)
same,normalized growth,"locus YHR142W, strain chs7, stronger effect = lower value",0.801 (active)
same,normalized growth,"locus YHR200W, strain rpn10, stronger effect = lower value",0.945 (inactive)
same,normalized growth,"locus YIL066C, strain RNR3, stronger effect = lower value",0.902 (inactive)
same,normalized growth,"locus YIL073C, strain SPO22, stronger effect = lower value",0.833 (inactive)
same,normalized growth,"locus YIL125W, strain kgd1, stronger effect = lower value",0.939 (inactive)
same,normalized growth,"locus YIR030C, strain dcg1, stronger effect = lower value",0.97 (inactive)
same,normalized growth,"locus YJL092W, strain hpr5, stronger effect = lower value",0.956 (inactive)
same,normalized growth,"locus YJL095W, strain BCK1 (second series), stronger effect = lower value",0.966 (inactive)
same,normalized growth,"locus YJL095W, strain BCK1, stronger effect = lower value",0.695 (active) and 0.911 (inactive)
same,normalized growth,"locus YJL115W, strain asf1, stronger effect = lower value",0.976 (inactive)
same,normalized growth,"locus YJL129C, strain trk1, stronger effect = lower value",0.905 (inactive)
same,normalized growth,"locus YJL134W, strain LCB3, stronger effect = lower value",0.983 (inactive)
same,normalized growth,"locus YJL154C, strain vps35, stronger effect = lower value",0.961 (inactive)
same,normalized growth,"locus YJL164C, strain tpk1, stronger effect = lower value",0.941 (inactive)
same,normalized growth,"locus YJL166W, strain qcr8, stronger effect = lower value",0.965 (inactive)
same,normalized growth,"locus YJL168C, strain set2, stronger effect = lower value",0.993 (inactive)
same,normalized growth,"locus YJL187C, strain SWE1 (second series), stronger effect = lower value",0.924 (inactive)
same,normalized growth,"locus YJL187C, strain SWE1, stronger effect = lower value",0.968 (inactive)
